Test results from PubChem BioAssay (EPA / NIEHS).
The source made the active and inactive calls. The calls were made as follows: active = hit-call score of the fitted dose curve at least 0.9, where 1 is the maximum; inactive = score below 0.9.

assay: ATG_M_61_CIS: Attagene CIS-FACTORIAL HepG2 Assay for M61 Transcription Factor (Internal Marker) (AID 2282937); settings: HepG2 Attagene CIS-FACTORIAL M61 internal marker reporter; actives raise or lower the signal
Description: ATG_CIS is a cell-based, multiplexed-readout assay that uses HepG2, a human liver cell line, with measurements taken at 24 hours after chemical dosing in a 24-well plate.ATG_M_61_CIS is one of 52 assay component(s) measured or calculated from the ATG_CIS assay. It is designed to make measurements of mRNA induction, a form of inducible reporter, as detected with fluorescence intensity signals by Reverse transcription polymerase chain reaction (RT-PCR) and Capillary electrophoresis technology.Data from the assay component ATG_M_61_CIS was analyzed into 1 assay endpoint. This assay endpoint, ATG_M_61_CIS, was analyzed with bidirectional fitting relative to DMSO as the negative control and baseline of activity. Using a type of inducible reporter, measures of mRNA for gain or loss-of-signal activity can be used to understand the background control at the transcription factor-level as they relate to the gene . Furthermore, this assay endpoint can be referred to as a secondary readout, because this assay has produced multiple assay endpoints where this one serves a background control function. To generalize the intended target to other relatable targets, this assay endpoint is annotated to the background measurement intended target family, where the subfamily is internal marker.
Human liver HepG2 cells are transiently transfected with multiple reporter transcription units (MRTUs) in 6-well plates using FuGene 6 reagent (Roche; 3 ml FuGene/1 mg DNA). The MRTU constructs are regulated by a cis-regulating element (promoter). […] A major difference between the CIS and TRANS system is that in CIS activities of endogenous TFs are measured, whereas the TRANS assay evaluates changes in activities of exogenous, chimeric NR-Gal4 proteins. […] At the end of 24 hour incubation, total RNA was isolated using TriZol reagent (Invitrogen). The isolated RNA is then reverse-transcribed using oligo(dT) primer and Mo-MLV reverse transcriptase (Invitrogen) with DNAse I (Ambion) treatment for 30 min. The one-tenth of the produced cDNA was amplified by PCR using Taq DNA polymerase (Invitrogen) and two reporter sequence-specific primers. The PCR products were fluorescently labeled by primer extension with 6-arboxyfluorescein (6-FAM) 5'-labeled reporter sequence-specific primer (2 min at 95 C, 20 s at 68 C and 10 min at 72 C) and these products were digested with 5U of HpaI (New England Biolabs) for 2h at 37 C. The fragments were purified using Qiaquick PCR columns (Qiagen), analyzed on an ABI 3130xL genetic analyzer (Applied Biosystems) with peak positions identified by using a set of X-rhodamine (ROX)-labeled MapMarker1000 molecular weight standards (BioVentures). The raw capillary electrophoresis data was processed using Attagraph software (Attagene).

outcome, inactive:
O=C(O)/C=C/C(=O)O
CCCOCCC
CN(C)c1ccc(C(c2ccccc2)c2ccc(N(C)C)cc2)cc1
CC(C)CC(=O)CC(C)CC(C)C (stereo not given)
CCCc1c(OCCCCc2nn[nH]n2)ccc(C(C)=O)c1O
C=CN1CCCCCC1=O
CC/C=C\CCCCCO
O=S(=O)(O)c1cccc2ccccc12
CC1=C(CC=O)C(C)(C)CCC1
CCOc1ccc2c(c1)C(C)CC(C)(C)N2 (stereo not given)
COc1ccccc1OCC(O)CO (stereo not given)
CCCCCC1CCCC(=O)O1 (stereo not given)
NC(=O)c1ccc(N)cc1
CCOC(=O)c1ccccc1
CCc1cc(C(N)=S)ccn1
O=[N+]([O-])c1ccccc1C(F)(F)F
CC(=O)OC(C)(C)Cc1ccccc1
COC(=O)CCSCCC(=O)OC
OCCc1ccccn1
CC(C)(C)NC(=O)[C@@H]1CN(Cc2cccnc2)CCN1C[C@@H](O)C[C@@H](Cc1ccccc1)C(=O)N[C@H]1c2ccccc2C[C@H]1O
C=CCOCC(CC)(CO)COCC=C
CC(C)(Oc1ccc(Cl)cc1)C(=O)O
CC(C)CC(=O)CC(C)C
COC(=O)[C@]1(C)CCC[C@@]2(C)[C@H]1CC=C1C=C(C(C)C)CC[C@@H]12
Oc1cccc2ccccc12
N#CCN(CC#N)CCN(CC#N)CC#N
CN(C)N=Nc1ccccc1
CNC(=C[N+](=O)[O-])NCCSCc1csc(CN(C)C)n1
O=C(OCc1ccccc1)c1ccccc1
COC(=O)/C=C\C(=O)OC
Clc1ccc(Sc2cc(Cl)c(Cl)cc2Cl)cc1
COc1cccc(OC)c1C(=O)O
CCCCn1cc[n+](C)c1
CCCCCCCCCCCCCC
Nc1ccc(S(=O)(=O)Nc2cnc3ccccc3n2)cc1
Sc1nc2ccccc2s1
CCCCCCCCCC/C=C/C1CC(=O)OC1=O (stereo not given)
Cc1ccnc(N)c1
CC(=O)c1nccs1
Oc1ccc(Oc2ccccc2)cc1
